# Legend:
# Experiment in all cases: DAPPL (digital affinity profiling via proximity ligation, sequencing); 10 mM Tris-HCl pH 7.5, 50 mM NaCl, 1 mM DTT, 4% glycerol, room temperature, 30 min; GST-TFs on glutathione beads, 16-mer random dsDNA library, 0.1% formaldehyde crosslink after washing; high values mean tight binding
# Settings in all cases: protein: recombinant; tags: N-terminal GST; dsDNA, one strand shown
# FEV = target: T1, FEV (Homo sapiens, UniProt Q99581 1-238)
# T1 sequence: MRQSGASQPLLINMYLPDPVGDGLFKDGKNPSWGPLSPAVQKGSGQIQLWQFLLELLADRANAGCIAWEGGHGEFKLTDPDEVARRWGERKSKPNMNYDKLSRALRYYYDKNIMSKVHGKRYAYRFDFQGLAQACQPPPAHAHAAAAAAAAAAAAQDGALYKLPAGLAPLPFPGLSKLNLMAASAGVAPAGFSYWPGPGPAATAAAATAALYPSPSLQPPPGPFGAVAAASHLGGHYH
# Method in brief: (§1)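 Sequencing on an Illumina NextSeq500 followed washing, crosslinking with 0.1% formaldehyde, proximity ligation (BsaI/T4 ligase, 1 h, 37 °C) and PCR amplification of pools that had been incubated for 30 min at room temperature with 200 nmole of a random double-stranded 16-mer DNA library in Tris/NaCl/DTT/glycerol buffer. Each pool held DNA-barcoded human transcription factors, expressed in yeast as GST fusions and captured on glutathione beads, plus a tag-only sample. Binding signal is a hexamer's read frequency for a factor divided by its frequency in the tag-only sample.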
# ETV5 = ETV5 (Homo sapiens, UniProt P41161 1-510)
# ETV5, sequence (P41161 whole entry): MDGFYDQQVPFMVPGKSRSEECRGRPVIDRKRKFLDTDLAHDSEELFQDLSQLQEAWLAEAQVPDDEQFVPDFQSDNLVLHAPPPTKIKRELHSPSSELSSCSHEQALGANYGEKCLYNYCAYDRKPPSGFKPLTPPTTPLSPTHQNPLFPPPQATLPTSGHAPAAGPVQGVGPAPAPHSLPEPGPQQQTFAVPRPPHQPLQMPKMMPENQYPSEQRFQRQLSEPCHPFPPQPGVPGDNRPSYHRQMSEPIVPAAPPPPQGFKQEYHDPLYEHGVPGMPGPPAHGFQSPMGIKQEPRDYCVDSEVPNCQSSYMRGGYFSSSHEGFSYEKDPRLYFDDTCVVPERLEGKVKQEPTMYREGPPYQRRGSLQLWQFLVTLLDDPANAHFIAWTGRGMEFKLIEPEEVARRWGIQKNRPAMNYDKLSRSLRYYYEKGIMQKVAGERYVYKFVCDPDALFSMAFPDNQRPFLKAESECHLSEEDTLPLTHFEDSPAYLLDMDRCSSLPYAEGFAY
# Method in brief: as §1
# SPIC = target: T2, SPIC (Homo sapiens, UniProt Q8N5J4 1-248)
# T2 sequence: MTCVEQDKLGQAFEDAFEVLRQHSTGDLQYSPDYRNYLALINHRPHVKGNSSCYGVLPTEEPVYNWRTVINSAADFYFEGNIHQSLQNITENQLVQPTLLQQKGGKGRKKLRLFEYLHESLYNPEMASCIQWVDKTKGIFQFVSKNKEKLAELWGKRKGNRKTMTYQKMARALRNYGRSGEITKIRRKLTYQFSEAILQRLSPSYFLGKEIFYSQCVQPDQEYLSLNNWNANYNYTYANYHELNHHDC
# Method in brief: as §1
# ELF4 = ELF4 (Homo sapiens, UniProt Q99607 1-663)
# ELF4, sequence (Q99607 whole entry): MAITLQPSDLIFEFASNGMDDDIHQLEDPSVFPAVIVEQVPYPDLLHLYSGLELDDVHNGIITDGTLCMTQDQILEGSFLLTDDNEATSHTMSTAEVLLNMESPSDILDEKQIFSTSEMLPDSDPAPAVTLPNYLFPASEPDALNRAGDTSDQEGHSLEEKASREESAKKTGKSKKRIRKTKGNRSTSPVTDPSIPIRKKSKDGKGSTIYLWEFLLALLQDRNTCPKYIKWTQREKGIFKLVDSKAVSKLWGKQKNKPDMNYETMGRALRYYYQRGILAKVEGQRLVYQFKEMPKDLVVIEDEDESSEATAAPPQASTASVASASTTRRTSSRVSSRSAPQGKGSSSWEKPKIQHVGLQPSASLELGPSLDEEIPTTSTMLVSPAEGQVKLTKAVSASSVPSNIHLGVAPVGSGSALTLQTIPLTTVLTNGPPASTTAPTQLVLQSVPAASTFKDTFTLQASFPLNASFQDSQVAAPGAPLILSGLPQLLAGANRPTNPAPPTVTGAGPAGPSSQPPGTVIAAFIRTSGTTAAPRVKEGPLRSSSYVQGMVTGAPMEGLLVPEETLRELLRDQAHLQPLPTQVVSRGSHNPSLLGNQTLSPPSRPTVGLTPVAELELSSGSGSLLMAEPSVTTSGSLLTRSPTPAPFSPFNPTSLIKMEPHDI
# Method in brief: as §1
# ELK4 = target: T3, ELK4 (Homo sapiens, UniProt P28324-2 1-405)
# T3 sequence: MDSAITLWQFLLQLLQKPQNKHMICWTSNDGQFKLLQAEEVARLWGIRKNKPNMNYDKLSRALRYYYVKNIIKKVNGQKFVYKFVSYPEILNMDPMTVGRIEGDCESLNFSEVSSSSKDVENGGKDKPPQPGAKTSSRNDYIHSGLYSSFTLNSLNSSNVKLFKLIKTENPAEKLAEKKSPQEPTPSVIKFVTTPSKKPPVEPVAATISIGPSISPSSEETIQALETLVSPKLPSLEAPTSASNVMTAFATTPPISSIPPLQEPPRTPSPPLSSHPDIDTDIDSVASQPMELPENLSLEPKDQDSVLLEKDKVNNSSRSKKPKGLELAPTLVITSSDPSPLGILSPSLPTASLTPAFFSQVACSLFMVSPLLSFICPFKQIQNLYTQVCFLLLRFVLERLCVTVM
# Method in brief: as §1
# ETV2 = target: T4, ETV2 (Homo sapiens, UniProt O00321 1-342)
# T4 sequence: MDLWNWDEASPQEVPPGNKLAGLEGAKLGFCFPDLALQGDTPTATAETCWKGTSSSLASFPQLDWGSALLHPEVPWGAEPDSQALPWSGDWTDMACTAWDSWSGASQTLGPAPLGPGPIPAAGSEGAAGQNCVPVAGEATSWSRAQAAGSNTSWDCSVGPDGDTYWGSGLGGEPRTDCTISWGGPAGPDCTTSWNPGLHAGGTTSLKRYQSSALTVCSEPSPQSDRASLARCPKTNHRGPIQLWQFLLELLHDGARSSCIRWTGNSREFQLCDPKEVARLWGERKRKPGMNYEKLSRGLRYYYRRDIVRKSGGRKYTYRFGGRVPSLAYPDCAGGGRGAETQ
# Method in brief: as §1
# ELF3 = target: T5, ELF3 (Homo sapiens, UniProt P78545 1-371)
# T5 sequence: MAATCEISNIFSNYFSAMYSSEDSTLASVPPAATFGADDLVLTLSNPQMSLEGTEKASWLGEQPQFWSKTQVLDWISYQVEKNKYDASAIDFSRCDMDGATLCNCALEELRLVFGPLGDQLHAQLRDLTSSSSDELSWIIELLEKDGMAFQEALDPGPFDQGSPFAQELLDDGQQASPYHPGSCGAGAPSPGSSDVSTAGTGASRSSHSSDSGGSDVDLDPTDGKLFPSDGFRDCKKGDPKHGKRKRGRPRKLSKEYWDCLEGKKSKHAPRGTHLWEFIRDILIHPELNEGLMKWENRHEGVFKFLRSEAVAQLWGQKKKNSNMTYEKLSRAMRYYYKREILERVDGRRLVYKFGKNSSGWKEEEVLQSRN
# Method in brief: as §1
# CRX = CRX (Homo sapiens, UniProt O43186 1-299)
# CRX, sequence (O43186 whole entry): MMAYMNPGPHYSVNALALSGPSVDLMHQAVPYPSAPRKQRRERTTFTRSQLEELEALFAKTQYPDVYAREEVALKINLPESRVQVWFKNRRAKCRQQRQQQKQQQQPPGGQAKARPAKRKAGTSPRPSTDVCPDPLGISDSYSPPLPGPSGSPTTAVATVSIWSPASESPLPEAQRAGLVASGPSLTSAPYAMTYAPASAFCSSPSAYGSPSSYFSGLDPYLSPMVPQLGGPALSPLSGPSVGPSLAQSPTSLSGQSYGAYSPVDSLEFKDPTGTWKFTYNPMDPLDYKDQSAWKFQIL
# Method in brief: as §1
# ETV1 = ETV1 (Homo sapiens, UniProt P50549 1-477)
# ETV1, sequence (P50549 whole entry): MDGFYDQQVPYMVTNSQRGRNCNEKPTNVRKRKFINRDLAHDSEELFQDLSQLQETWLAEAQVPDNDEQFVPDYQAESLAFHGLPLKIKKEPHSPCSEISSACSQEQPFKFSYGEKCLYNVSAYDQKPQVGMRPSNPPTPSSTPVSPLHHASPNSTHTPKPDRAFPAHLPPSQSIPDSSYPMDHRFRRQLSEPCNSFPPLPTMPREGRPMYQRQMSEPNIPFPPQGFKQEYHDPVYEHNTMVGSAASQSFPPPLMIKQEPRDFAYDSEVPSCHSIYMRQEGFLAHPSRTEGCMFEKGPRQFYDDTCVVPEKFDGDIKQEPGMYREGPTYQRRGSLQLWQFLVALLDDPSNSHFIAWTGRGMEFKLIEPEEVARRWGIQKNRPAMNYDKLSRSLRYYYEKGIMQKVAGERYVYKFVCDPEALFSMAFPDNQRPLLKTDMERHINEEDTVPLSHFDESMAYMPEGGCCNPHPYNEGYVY
# Method in brief: as §1
# ERF = target: T6, ERF (Homo sapiens, UniProt P50548 1-548)
# T6 sequence: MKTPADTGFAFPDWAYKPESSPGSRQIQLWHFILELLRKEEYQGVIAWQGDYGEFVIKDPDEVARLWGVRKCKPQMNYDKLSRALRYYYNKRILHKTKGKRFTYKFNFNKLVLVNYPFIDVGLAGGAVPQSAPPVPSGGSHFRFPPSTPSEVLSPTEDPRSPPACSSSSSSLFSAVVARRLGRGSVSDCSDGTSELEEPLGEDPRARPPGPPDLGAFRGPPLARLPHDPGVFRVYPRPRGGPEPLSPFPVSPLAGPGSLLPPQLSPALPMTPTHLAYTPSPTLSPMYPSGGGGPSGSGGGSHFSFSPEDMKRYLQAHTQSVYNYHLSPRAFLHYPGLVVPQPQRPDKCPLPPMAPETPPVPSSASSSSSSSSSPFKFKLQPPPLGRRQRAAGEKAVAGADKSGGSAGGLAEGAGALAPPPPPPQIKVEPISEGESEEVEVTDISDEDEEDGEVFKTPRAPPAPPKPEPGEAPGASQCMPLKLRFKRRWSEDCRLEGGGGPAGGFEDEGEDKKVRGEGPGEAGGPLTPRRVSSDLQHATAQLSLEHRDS
# Method in brief: as §1
# ETV3L = target: T7, ETV3L (Homo sapiens, UniProt Q6ZN32 1-361)
# T7 sequence: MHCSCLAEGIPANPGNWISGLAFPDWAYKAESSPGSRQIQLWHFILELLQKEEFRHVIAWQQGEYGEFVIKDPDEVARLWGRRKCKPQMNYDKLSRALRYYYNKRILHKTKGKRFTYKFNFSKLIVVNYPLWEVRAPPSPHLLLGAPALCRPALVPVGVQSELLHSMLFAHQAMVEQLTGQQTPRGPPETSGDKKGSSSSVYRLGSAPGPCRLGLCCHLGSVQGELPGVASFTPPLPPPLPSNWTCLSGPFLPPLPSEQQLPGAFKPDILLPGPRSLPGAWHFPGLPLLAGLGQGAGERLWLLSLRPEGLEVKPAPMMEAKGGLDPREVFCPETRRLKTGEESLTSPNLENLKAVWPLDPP
# Method in brief: as §1
# ETS2 = target: T8, ETS2 (Homo sapiens, UniProt P15036 1-469)
# T8 sequence: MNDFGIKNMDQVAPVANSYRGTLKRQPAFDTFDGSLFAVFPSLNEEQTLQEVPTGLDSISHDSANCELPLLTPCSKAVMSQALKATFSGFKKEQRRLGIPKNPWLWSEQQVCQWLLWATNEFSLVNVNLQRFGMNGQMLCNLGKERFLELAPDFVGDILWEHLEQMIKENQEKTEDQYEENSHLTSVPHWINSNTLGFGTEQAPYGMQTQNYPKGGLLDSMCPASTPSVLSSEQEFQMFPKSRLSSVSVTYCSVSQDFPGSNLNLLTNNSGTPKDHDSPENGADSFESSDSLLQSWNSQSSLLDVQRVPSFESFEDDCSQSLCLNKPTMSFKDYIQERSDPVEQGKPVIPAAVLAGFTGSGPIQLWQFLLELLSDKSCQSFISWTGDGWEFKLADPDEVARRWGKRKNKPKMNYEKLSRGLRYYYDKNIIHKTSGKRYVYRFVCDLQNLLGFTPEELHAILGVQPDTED
# Method in brief: as §1
# SPDEF = target: T9, SPDEF (Homo sapiens, UniProt O95238 1-335)
# T9 sequence: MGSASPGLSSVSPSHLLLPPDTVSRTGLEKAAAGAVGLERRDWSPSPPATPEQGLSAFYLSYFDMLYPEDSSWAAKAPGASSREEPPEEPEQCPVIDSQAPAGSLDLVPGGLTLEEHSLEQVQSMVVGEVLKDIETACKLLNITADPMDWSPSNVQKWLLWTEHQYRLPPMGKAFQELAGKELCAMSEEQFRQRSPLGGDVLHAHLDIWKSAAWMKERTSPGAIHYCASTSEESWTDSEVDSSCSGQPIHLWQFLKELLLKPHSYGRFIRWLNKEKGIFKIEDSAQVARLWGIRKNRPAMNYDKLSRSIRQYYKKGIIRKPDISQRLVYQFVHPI
# Method in brief: as §1
# ETV7 = target: T10, ETV7 (Homo sapiens, UniProt Q9Y603 1-341)
# T10 sequence: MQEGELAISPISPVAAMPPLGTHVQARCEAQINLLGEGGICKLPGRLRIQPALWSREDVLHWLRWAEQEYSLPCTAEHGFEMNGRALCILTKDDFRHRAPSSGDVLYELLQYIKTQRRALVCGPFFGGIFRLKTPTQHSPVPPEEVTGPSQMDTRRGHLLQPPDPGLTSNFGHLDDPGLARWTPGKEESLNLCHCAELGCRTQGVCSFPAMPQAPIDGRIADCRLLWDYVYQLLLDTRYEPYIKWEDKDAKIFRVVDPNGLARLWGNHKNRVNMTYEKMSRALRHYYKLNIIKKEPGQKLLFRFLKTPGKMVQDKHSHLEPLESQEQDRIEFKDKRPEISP
# Method in brief: as §1
# ETV3 = target: T11, ETV3 (Homo sapiens, UniProt P41162-2 1-143)
# T11 sequence: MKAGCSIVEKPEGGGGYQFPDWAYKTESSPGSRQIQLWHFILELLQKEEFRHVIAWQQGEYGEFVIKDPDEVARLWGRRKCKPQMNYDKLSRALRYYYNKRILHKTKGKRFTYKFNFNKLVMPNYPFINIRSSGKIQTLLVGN
# Method in brief: as §1
# ETV6 = ETV6 (Homo sapiens, UniProt P41212 1-452)
# ETV6, sequence (P41212 whole entry): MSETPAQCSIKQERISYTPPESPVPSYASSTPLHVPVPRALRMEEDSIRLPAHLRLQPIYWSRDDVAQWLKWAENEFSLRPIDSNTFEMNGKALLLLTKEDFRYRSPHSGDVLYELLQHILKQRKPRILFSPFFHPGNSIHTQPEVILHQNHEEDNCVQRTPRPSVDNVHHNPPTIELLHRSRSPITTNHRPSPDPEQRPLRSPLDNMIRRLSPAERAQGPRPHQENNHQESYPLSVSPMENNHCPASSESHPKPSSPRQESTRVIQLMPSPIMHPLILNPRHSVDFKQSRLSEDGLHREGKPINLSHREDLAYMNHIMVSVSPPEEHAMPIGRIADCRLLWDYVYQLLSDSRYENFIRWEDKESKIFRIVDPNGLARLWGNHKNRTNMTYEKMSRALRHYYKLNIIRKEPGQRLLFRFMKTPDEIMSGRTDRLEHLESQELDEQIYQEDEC
# Method in brief: as §1
# ELF5 = target: T12, ELF5 (Homo sapiens, UniProt Q9UKW6-2 1-255)
# T12 sequence: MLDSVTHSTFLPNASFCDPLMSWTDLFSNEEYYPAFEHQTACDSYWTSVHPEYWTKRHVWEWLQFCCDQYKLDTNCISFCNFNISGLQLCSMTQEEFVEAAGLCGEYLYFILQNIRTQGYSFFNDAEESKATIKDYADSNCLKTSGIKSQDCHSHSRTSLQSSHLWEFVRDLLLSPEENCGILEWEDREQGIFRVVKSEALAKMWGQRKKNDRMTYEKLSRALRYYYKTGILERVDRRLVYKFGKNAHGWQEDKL
# Method in brief: as §1
Sequence,binding signal (FEV),binding signal (ETV5),binding signal (SPIC),binding signal (ELF4),binding signal (ELK4),binding signal (ETV2),binding signal (ELF3),binding signal (CRX),binding signal (ETV1),binding signal (ERF),binding signal (ETV3L),binding signal (ETS2),binding signal (SPDEF),binding signal (ETV7),binding signal (ETV3),binding signal (ETV6),binding signal (ELF5)
GGTGTT,"1 fold enrichment (6-mer frequency, TF over GST control)","1.09 fold enrichment (6-mer frequency, TF over GST control)","1.09 fold enrichment (6-mer frequency, TF over GST control)","1.09 fold enrichment (6-mer frequency, TF over GST control)","1.13 fold enrichment (6-mer frequency, TF over GST control)","1.13 fold enrichment (6-mer frequency, TF over GST control)","1.03 fold enrichment (6-mer frequency, TF over GST control)","1.01 fold enrichment (6-mer frequency, TF over GST control)","1.04 fold enrichment (6-mer frequency, TF over GST control)","1.14 fold enrichment (6-mer frequency, TF over GST control)","1.07 fold enrichment (6-mer frequency, TF over GST control)","1.08 fold enrichment (6-mer frequency, TF over GST control)","1.1 fold enrichment (6-mer frequency, TF over GST control)","1.01 fold enrichment (6-mer frequency, TF over GST control)","1.05 fold enrichment (6-mer frequency, TF over GST control)","1.1 fold enrichment (6-mer frequency, TF over GST control)",
CTGGTC,"1.11 fold enrichment (6-mer frequency, TF over GST control)","1.22 fold enrichment (6-mer frequency, TF over GST control)","1.2 fold enrichment (6-mer frequency, TF over GST control)","1.16 fold enrichment (6-mer frequency, TF over GST control)","1.19 fold enrichment (6-mer frequency, TF over GST control)","1.27 fold enrichment (6-mer frequency, TF over GST control)","1.05 fold enrichment (6-mer frequency, TF over GST control)",,"1.07 fold enrichment (6-mer frequency, TF over GST control)","1.19 fold enrichment (6-mer frequency, TF over GST control)","1.27 fold enrichment (6-mer frequency, TF over GST control)","1.21 fold enrichment (6-mer frequency, TF over GST control)","1.24 fold enrichment (6-mer frequency, TF over GST control)","1.15 fold enrichment (6-mer frequency, TF over GST control)","1.24 fold enrichment (6-mer frequency, TF over GST control)","1.08 fold enrichment (6-mer frequency, TF over GST control)","1.17 fold enrichment (6-mer frequency, TF over GST control)"

# Reference: PMC7862700, “An all-to-all approach to the identification of sequence-specific readers for epigenetic DNA modifications on cytosine”
